Each structure is given as a SMILES string. Hit rate of the full screen: of about 48,000 compounds, about 13,000 (27%) showed an effect of 50% or more. This is one part of the list.

The test system of the assay is Wolbachia pipientis. Kind of assay: Anti-Wolbachia Cell-Based Screen. Particulars: 5 µM. The arrangement: scale not given: in the data most compounds retested in dose-response had high values. Format: functional.
For `CC(C)NC(=O)CCNC(=O)Nc1cnn(-c2ccccc2Cl)c1`, the “Percent Effect” value is recorded as -14.09%. In the case of `CC(C)(C)c1ncc(CNc2ccn(CCc3ccncc3)n2)s1`, the “Percent Effect” value is 6.667%. To `CC(C)NC(=O)CC(C)NCc1ccc(F)cc1Cl` (stereo not drawn) belongs 10.92%; to `CCOCC(=O)N1CC(=O)Nc2cc(Br)ccc21`, -5.264%.

Take `CCc1cnc(N)nc1NCc1ccc(OC)cc1OC`: the “Percent Effect” value was -6.529%.

In the case of `CCC(CNC(=O)C1CCC1)(OC)c1ccccc1` (stereo not drawn), the “Percent Effect” value is on record as -1.894%.

Turning to `Cc1ncnc2c1CCN(S(=O)(=O)C1CC1)CC2`, the “Percent Effect” value is on record as 105%. Take `Cn1c(CCNc2nccnc2C#N)nc2ccc(F)cc21`: the “Percent Effect” value is reported as -0.9847%.

Consider `COCC1N(C(=O)c2ccc3c(c2)OCCCO3)[C@H]2CC[C@]1(O)CC2` (stereo partly drawn), for which the “Percent Effect” value is listed as 106.3%. The figure for `CCOc1ccc(C#N)cc1NCC(=O)Nc1cc(F)ccc1F` is -5.639%; for `O=C(c1nnn(-c2ccc(C(F)(F)F)cc2)n1)N1CCC(O)CC1` it is 4.237%. The figure for `CCn1ncc2c1C(COCC1CC1)N(Cc1nccs1)CC2.O=C(O)C(F)(F)F.O=C(O)C(F)(F)F` (stereo not drawn) is -10.7%.

Turning to `CNC(=O)c1ccnc(CC2COc3c(cccc3OC)C2)c1` (stereo not drawn), the “Percent Effect” value is 100.6%. The figure for `O=C(CCc1cc2n(n1)CCCN(C(=O)c1ccccn1)C2)NC1CC1` is 1.644%. For `N#Cc1cnn(C(=O)COc2ccccc2F)c1N`, the “Percent Effect” value was -3.189%. The figure for `Cc1cc(C)cc(C2(C(=O)N3CCCC(n4cncn4)C3)CC2)c1` (stereo not drawn) is 4.808%; for `Cl.O=C(C1CCC1)N1C[C@@H](c2ccsc2)[C@@H]2CN(C3CCCCC3)CC[C@@H]21` it is 144.1%; for `CCO[C@@H]1CO[C@@]2(CCCN(C(=O)COc3ccccc3OC)C2)C1` it is -3.938%. Turning to `CCCN(CC(=O)N(C)C)C(=O)c1ccc(-c2nc(C)cs2)cc1`, the “Percent Effect” value was 106.6%. The figure for `CN1CCOC(CNCc2coc(-c3cccc(F)c3)n2)C1` (stereo not drawn) is 69.38%; for `O=C(c1cnc(-c2ccccc2)s1)N1CCOC2(CCCC2)C1` it is -9.958%.

Regarding `CN1CCCc2sc(C(=O)NCc3cccnc3)nc21`, the “Percent Effect” value was -7.154%. For the compound `CC(=O)N[C@H]1CCN(c2nc(C)nc3c2c(C)nn3C)C1`, the “Percent Effect” value was -0.02014%.

Turning to `CCc1nc(C2CCCN2C(=O)CCc2c(C)noc2Cl)no1` (stereo not drawn), the “Percent Effect” value came to 102.7%. For the compound `CC(=O)N1CCN(C(=O)CNc2ccc3sccc3c2)CC1`, the “Percent Effect” value is reported as -10.18%. To `CC1COCCN1C(=O)NCCn1ccnc1` (stereo not drawn) belongs 4.662%; to `CS(=O)(=O)N1C[C@H]2CNC[C@@]2(C(=O)NCCOc2ccccc2)C1`, -7.447%; to `CC(NC(=O)CN1C=Nc2ccccc2S1(=O)=O)C1CC1` (stereo not drawn), 22.51%.

The values above are taken from ChEMBL document CHEMBL3988442, “University of Dundee, Small-Polar-MMV Screening Library” (2021).
